Compounds with a hit are over-represented: about 12% of the library has one in this group of screens.
Cycloheximide cs: affects cycloheximide protein synthesis inhibition readout, counter-screen; cell reporter, cycloheximide protein synthesis inhibition counterscreen; max response, %; 300,000 tested, 12% active; AID 2314; in the data active = max response mostly above about 13%, no sharp cut-off; inactive = mostly below about 14%; also: read at 38.3 µM for the half of the compounds with a filed dose; 0% is about no effect
Shiga toxin inh: blocks Shiga toxin action in Vero cells. Vero cells, Shiga toxin protein synthesis inhibition reporter. 290,000 tested, 9.2% active. AID 2315. inhibition, % at 38.7 µM; in the data active = inhibition mostly above about 28%, no sharp cut-off; inactive = mostly below about 43%; also: 0% is about no effect
Lassa entry inh: blocks Lassa virus binding to or entry into cells; Lassa virus pseudotype entry inhibition, cell reporter; Potency, µM (doses to about 37.9 µM), without a hit: top-dose activity change, negative = inhibition, usual class: inhibitors; 300,000 tested, 1.2% active; AID 540256; calls by dose curve; tested in HEK293 cells; also: potency is read from the fitted curve at half-maximal effect; % is scaled to controls: 0 for no effect and ±100 for the full control effect; nearly all actives have a fitted effect of over 50% in size
Marburg entry inh: blocks Marburg virus binding to or entry into cells. Marburg virus pseudotyped entry inhibition, cell reporter. Potency, µM (doses to about 37.8 µM), inactives show at the top dose activity change, negative = inhibition, most hits filed as inhibitors. 300,000 tested, 1.8% active; calls by dose curve; tested in HEK293 cells; also: potency is read from the fitted curve at half-maximal effect; % is scaled to controls: 0 for no effect and ±100 for the full control effect
* hit, by the source's call; i = inactive; ? = inconclusive; / = no result given; [ ] = remark or other dose.

SMILES	Cycloheximide cs	Shiga toxin inh	Lassa entry inh	Marburg entry inh
CCOC(=O)N/N=C/c1ccc(C)o1	1.8	5.0	7.4%	18.7%
O=C(NCC(c1cccnc1)N1CCc2ccccc2C1)c1ccc(F)c(F)c1 (stereo not drawn)	/	/	21.6%[46.1 µM]	/
COc1ccc2nc(/C(C#N)=C\c3ccc(Oc4ccc([N+](=O)[O-])cn4)cc3)[nH]c2c1	-6.1	-5.2	2.8%	?
O=C(N/N=C\c1cc([N+](=O)[O-])ccc1N1CCOCC1)c1ccccn1	3.1	-8.5	-26.3%	?
O=C(c1ccccc1)n1nc(-c2ccco2)nc1NCc1ccccc1Cl	/	/	14.8%[46.1 µM]	10.5%[46.1 µM]
Cc1cccc(C)c1Nc1c(-c2ccc(Cl)s2)nc2ncccn12	/	/	-5.1%[46.1 µM]	?
COc1ccc(S(=O)(=O)N2CCC(n3c(C(F)(F)F)nc4cccnc43)CC2)cc1OC	/	/	-0.3%[46.1 µM]	/
O=C(O)c1ccc2c(c1)OCCCO2	-2.7	-4.0	/	/
Cn1c(=O)[nH]c(=O)c2c1nc(Br)n2C/C=N/NC(=O)c1ccccc1	39.0*	55.4*	17.9%	25.0%[14.2 µM]
COc1ccc(-c2cc(C(=O)N3CCc4ccccc4C3)no2)cc1	27.7*	87.7*	/	/
Cc1ccc(Cl)cc1NC(=O)Cn1c(=O)n(C(C)C)c(=O)c2oc3ccccc3c21	/	/	-20.8%[46.1 µM]	/
COc1ccc(/C=C2/SC(=S)N(CCC(=O)O)C2=O)cc1	-4.6	12.2	51.1%[14.3 µM]	-30.0%
COc1ccc(/C=C2\SC(=S)N(CCC(=O)Nc3ccc(C(=O)O)cc3)C2=O)cc1	-2.9	/	/	/
CCN1CCCC(C2NC3CCCCC3S2)C1 (stereo not drawn)	/	/	/	0.5%
COC(=O)c1scc(-c2ccc(C)cc2)c1S(=O)(=O)Nc1cc(OC)c(OC)c(OC)c1	/	/	-28.9%[46.1 µM]	/
COc1cccc(NC(=O)Nc2ccc(CC(=O)O)cc2)c1	-1.4	23.8	-6.5%[46.1 µM]	-4.1%[46.1 µM]
COc1ccc(CCNc2cc(C)nc3c(-c4ccc(Cl)cc4)cnn23)cc1OC	6.2	-8.3	-4.0%	-11.5%
O=C1C(C=NCc2ccco2)=C(O)c2ccccc21	25.2*	78.8*	-16.5%	-5.8%
CC1CCCCN1C(=O)CSc1nnc(-c2ccco2)o1 (stereo not drawn)	36.8*	108.1*	?	-1.7%[46.1 µM]
C=CCOC(=O)N[C@H](C(C(=O)OC)=C(C)NCc1ccccc1)c1cccc(C(F)(F)F)c1	/	/	?	2.8%[14.2 µM]
NNC(=O)c1ccc(Cn2cc(Cl)cn2)o1	18.4*	24.5	/	/
O=C(NCC1CCCO1)/C(=C\c1cccc([N+](=O)[O-])c1)NC(=O)c1ccccc1 (stereo not drawn)	3.0	-1.0	1.2%	-9.0%[46.1 µM]
Cc1nnc(N/N=C/c2ccc(-c3ccccc3F)o2)n1N	25.1*	149.8*	?	?
Cc1cc2c(c(=O)n1Cc1ccccc1)C1O[C@](c3ccsc3)(Cc3ccccc31)O2	-3.4	i	/	/
C#CCOC(=O)Nc1ccc(OCC(F)(F)F)nc1	21.2*	45.5*	?	?
SMILES	Cycloheximide cs	Shiga toxin inh	Lassa entry inh	Marburg entry inh
CCOC(=O)c1sc(/N=C/c2ccc(O)cc2O)cc1C	39.7*	41.1*	14.7%	4.7%
Cc1cc(C)n(C(=O)CCCn2cc([N+](=O)[O-])cn2)n1	6.3	2.5	5.9%	12.9%
COc1ccc(S(=O)(=O)Nc2cccc(-c3ccc(N4CCCCCC4)nn3)c2)c(OC)c1	53.0*	60.3*	-29.4%[46.1 µM]	/
COc1cccc(NC(=O)COC(=O)CCC2CCCC2)c1	/	/	-16.9%	15.6%
COc1ccc2cc(-c3nc4ccccc4n3C)c(=O)oc2c1	40.8*	67.4*	?	7.5%
CSC1=NSC2=NC(=O)/C(=C\c3ccc(OC(=O)c4ccco4)cc3)C(=N)N12	19.2*	33.7*	23.4%	14.0%[46.1 µM]
CCN(c1ccc(OC)cc1)S(=O)(=O)c1ccc2c(c1)NC(=O)CS2	34.4*	27.2	/	/
COc1ccc(NC(=O)N/C=C/c2ccccc2)cc1	35.0*	103.0*	1.9%[46.1 µM]	9.5%[46.1 µM]
O=C(OCC(=O)c1cccs1)c1ccc(NC(=O)c2ccco2)cc1	59.1*	122.6	2.6%	23.8%
Cc1cccn2c(=O)c3cc(C(=O)NCCN4CCOCC4)n(Cc4ccccc4)c3nc12	0.8	-13.3	/	/
O=C(Nc1cccc(-c2nc3ncccc3o2)c1)c1sc2cc(Cl)ccc2c1Cl	19.6	43.7*	-16.1%	?
O=C(O)c1ccc(/C=N/Nc2ccc(F)cc2F)cc1	40.4*	131.2*	2.82µM*	14.1µM*
Cc1ccnc(NC(=O)c2oc3ccccc3c2C)c1	/	/	3.55µM*	?
COc1cc(CNc2ccc3[nH]c(=O)[nH]c3c2)ccc1OCc1ccc(C)cc1	26.4*	117.7*	-12.4%[46.1 µM]	-23.9%[46.1 µM]
C=CCC1(CC=C)CCCN1Cc1nc(COc2ccccc2)no1	1.3	-2.6	?	-29.7%
O=C(CCc1nnc(-c2ccccc2)o1)NCc1cc(F)ccc1F	16.8*	29.0	3.8%[46.1 µM]	8.7%[46.1 µM]
CCCC(=O)N1CCN(c2nc3ccc(Cl)cc3s2)CC1	42.7*	50.2*	/	/
N/C(=N\OC(=O)c1cccc(Cl)c1)c1ccncc1	38.5*	58.7*	/	/
